About 83,000 compounds went through this panel and 20% of them were active in at least one assay; those are over-represented in the sample as a whole.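 Negative percent growth values reflect cell death: -40 means 40% of the cells present at the start died, and -100 means all died.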 A number with no mark means an inactive call. Calls of active or inactive are those of the source. How the source made its calls: active means growth percent below 10; inactive means the rest.
What was measured:
Test in all cases: NCI-60 one-dose screen, 48 h (100 = growth as untreated, 0 = no growth, -100 = all killed)
Conditions in all cases: 10 µM unless noted
[1] = tested on: T-47D breast
[2] = tested on: BT-549 breast
[3] = tested on: MDA-MB-435 melanoma
[4] = tested on: SW-620 colon
[5] = tested on: MCF7 breast
[6] = tested on: HCT-116 colon
[7] = tested on: HCC-2998 colon
[8] = tested on: KM12 colon

SMILES: CC1(COc2ccc3ncc(C#Cc4cncc(C(=O)Nc5cccc(C(F)(F)F)c5)c4)n3n2)COC1
- growth [1]: 78.9%
- growth [2]: 128%
- growth [3]: 89.2%
- growth [4]: 69%
- growth [5]: 62.8%
- growth [6]: 56.4%
- growth [7]: 86.9%
- growth [8]: 21.1%

SMILES: COc1ccc([C@@H]2[C@@H](O)C(=O)N2c2cc(OC)c(OC)c(OC)c2)cc1F
- growth [1]: 68%
- growth [2]: -18.5% (active)
- growth [3]: -12% (active)
- growth [4]: 22.5%
- growth [5]: 9.59% (active)
- growth [6]: 2.32% (active)
- growth [7]: 5.15% (active)
- growth [8]: 6.09% (active)

SMILES: CC(C)(C)n1nnnc1C(Nc1cccc2c1OCO2)c1cc2cccc3ccc4cccc1c4c32 (stereo not drawn)
- growth [1]: 65.9%
- growth [2]: 130%
- growth [3]: 84.2%
- growth [4]: 88.8%
- growth [5]: 64.9%
- growth [6]: 63%
- growth [7]: 98.7%
- growth [8]: 95.4%

SMILES: CN1CCN(c2ccc(/C=N/n3cnc4oc(-c5ccccc5)cc4c3=N)cc2)CC1
- growth [1]: 84.1%
- growth [2]: 89.7%
- growth [3]: 94.7%
- growth [4]: 94%
- growth [5]: 81.1%
- growth [6]: 73.9%
- growth [7]: 101%
- growth [8]: 63.7%

SMILES: C#CCn1cccc1CNc1ccc(OC)cc1
- growth [1]: -55.7% (active)
- growth [2]: -83.7% (active)
- growth [3]: -54.5% (active)
- growth [4]: -36.2% (active)
- growth [5]: -53.8% (active)
- growth [6]: -68.7% (active)
- growth [7]: -89% (active)
- growth [8]: -72.6% (active)

SMILES: N#Cc1cnc2ccc(-c3cnc(N)nc3)cc2c1N1CCc2cc(F)c(Cl)cc21
- growth [1]: 9.38% (active)
- growth [2]: 3.1% (active)
- growth [3]: -1.22% (active)
- growth [4]: 9.24% (active)
- growth [5]: 5.81% (active)
- growth [6]: 2.24% (active)
- growth [7]: -3.03% (active)
- growth [8]: 7.85% (active)

SMILES: O=C1Nc2ccccc2/C1=C/c1ccc(COCC2CO2)n1-c1ccc(O)cc1 (stereo not drawn)
- growth [1]: 91.4%
- growth [2]: 106%
- growth [3]: 103%
- growth [4]: 96.2%
- growth [5]: 84.6%
- growth [6]: 99.2%
- growth [7]: 108%
- growth [8]: 17.8%

SMILES: CCCCCc1ccc(S(=O)(=O)Nc2cccc(-c3csc(NC(=O)CCCCCN4CCN(CCO)CC4)n3)c2)cc1
- growth [1]: 73.5%
- growth [2]: 102%
- growth [3]: 36.8%
- growth [4]: 25.6%
- growth [5]: 19.8%
- growth [6]: 30.3%
- growth [7]: 41.5%
- growth [8]: 88%

SMILES: CCCCCc1ccc(S(=O)(=O)Nc2cccc(-c3csc(NC(=O)CN4CCN(CCO)CC4)n3)c2)cc1
- growth [1]: 64.5%
- growth [2]: 99.9%
- growth [3]: 44.3%
- growth [4]: 74.3%
- growth [5]: 35.8%
- growth [6]: 45%
- growth [7]: 26.9%
- growth [8]: 54%

SMILES: O=C(CN1CCN(c2cc(=O)n(-c3ccccc3)c3ccccc23)CC1)Nc1nc(-c2ccccc2)cs1
- growth [1]: 16.6%
- growth [2]: 67.1%
- growth [3]: 73.4%
- growth [4]: 68.6%
- growth [5]: 27.6%
- growth [6]: 53.4%
- growth [7]: 81.8%
- growth [8]: 63%

SMILES: O=C1CCCC2=C1C(c1c[nH]c3ccc(Br)cc13)Cc1cc(Br)ccc1N2 (stereo not drawn)
- growth [1]: 20.7%
- growth [2]: 39.4%
- growth [3]: -10.2% (active)
- growth [4]: 22.7%
- growth [5]: 23.4%
- growth [6]: 19.3%
- growth [7]: 68.2%
- growth [8]: 21.7%

SMILES: N=c1c2cc(-c3ccccc3)oc2ncn1/N=C/c1ccc(Cl)cc1
- growth [1]: 81%
- growth [2]: 105%
- growth [3]: 72.6%
- growth [4]: 29.5%
- growth [5]: 70.8%
- growth [6]: 66.6%
- growth [7]: 102%
- growth [8]: 31%

SMILES: C=CCn1c(SCC(=O)Nc2ccc(C(=O)/C=C/c3cccc([N+](=O)[O-])c3)cc2)nnc1-c1c[nH]c2ccccc12
- growth [1]: 59.8%
- growth [2]: 117%
- growth [3]: 98.4%
- growth [4]: 98.7%
- growth [5]: 25.4%
- growth [6]: -32.6% (active)
- growth [7]: 86%
- growth [8]: 93.4%

SMILES: O=C(CCn1cc[n+](CC(=O)c2ccc(-c3ccccc3)cc2)c1)Nc1cccc2cccnc12
- growth [1]: 42.4%
- growth [2]: 57.2%
- growth [3]: 87.2%
- growth [4]: 85.8%
- growth [5]: 58%
- growth [6]: 84.5%
- growth [7]: 68.4%
- growth [8]: 42.9%

SMILES: CCOC(=O)c1c(Nc2ccccc2)nn2c(-c3ccc(OC)cc3)ccnc12
- growth [1]: 75.1%
- growth [2]: 127%
- growth [3]: 90.4%
- growth [4]: 95.1%
- growth [5]: 89.9%
- growth [6]: 71.7%
- growth [7]: 95.7%
- growth [8]: 73.9%

SMILES: COc1cc(/C=C2\C(=O)Nc3cc(Cl)ccc32)ccc1OCc1ccc(F)cc1
- growth [1]: 94.1%
- growth [2]: 95.7%
- growth [3]: 103%
- growth [4]: 98.2%
- growth [5]: 57.1%
- growth [6]: 92.9%
- growth [7]: 96.8%
- growth [8]: 102%

SMILES: CN1CCN(Cc2ccc(NC(=O)c3cncc(C#Cc4cnc5ccc(OCC6(C)COC6)nn45)c3)cc2C(F)(F)F)CC1
- growth [1]: -49.9% (active)
- growth [2]: -62% (active)
- growth [3]: -90.9% (active)
- growth [4]: -44.8% (active)
- growth [5]: -76% (active)
- growth [6]: -75.5% (active)
- growth [7]: -89.6% (active)
- growth [8]: -82.1% (active)

SMILES: O=C(CCC(=O)N1CCOCC1)OCCCCCCSc1ccc([N+](=O)[O-])c2nonc12
- growth [1]: -36.2% (active)
- growth [2]: -52.5% (active)
- growth [3]: -88.1% (active)
- growth [4]: -54.9% (active)
- growth [5]: -57.7% (active)
- growth [6]: -54.7% (active)
- growth [7]: -69.4% (active)
- growth [8]: -68.7% (active)

SMILES: N#C/C(=C\c1ccc(-c2ccc(Cl)cc2Cl)o1)c1ccc(F)cc1
- growth [1]: 78.8%
- growth [2]: 112%
- growth [3]: 93.7%
- growth [4]: 93.5%
- growth [5]: 66.9%
- growth [6]: 88.1%
- growth [7]: 105%
- growth [8]: 94.2%

SMILES: Fc1ccc(-c2cc3nc(C(Cl)Cl)nc(-c4ccc(F)cc4)n3n2)cc1
- growth [1]: 34.3%
- growth [2]: 47%
- growth [3]: 14.6%
- growth [4]: -29.3% (active)
- growth [5]: 24.2%
- growth [6]: 4.72% (active)
- growth [7]: -45.8% (active)
- growth [8]: -12.5% (active)

SMILES: CCCCCc1ccc(S(=O)(=O)Nc2cccc(-c3csc(NCCN4CCN(C)CC4)n3)c2)cc1
- growth [1]: 80.1%
- growth [2]: 95.1%
- growth [3]: 29.7%
- growth [4]: 2.57% (active)
- growth [5]: 15.5%
- growth [6]: 4.07% (active)
- growth [7]: -6.69% (active)
- growth [8]: 77.7%

SMILES: CCn1c(SCC(=O)Nc2cccc(C(=O)/C=C/c3ccc(Br)cc3)c2)nc2ccccc2c1=O
- growth [1]: 90.7%
- growth [2]: 85.7%
- growth [3]: 99.2%
- growth [4]: 80.9%
- growth [5]: 21.5%
- growth [6]: 28.4%
- growth [7]: 95.3%
- growth [8]: 96.5%

SMILES: CC1=CC(=O)C2=C(C)CC(OC(=O)CCc3ccccc3)[C@@H]3[C@H](OC(=O)[C@@H]3C)[C@@H]12 (stereo partly drawn)
- growth [1]: 96.5%
- growth [2]: 98.9%
- growth [3]: 93.3%
- growth [4]: 96.7%
- growth [5]: 83.9%
- growth [6]: 69.2%
- growth [7]: 102%
- growth [8]: 91.2%

SMILES: NS(=O)(=O)c1ccc(-n2cc(CN3CCCCC3)nn2)cc1
- growth [1]: 110%
- growth [2]: 108%
- growth [3]: 106%
- growth [4]: 106%
- growth [5]: 96.9%
- growth [6]: 107%
- growth [7]: 106%
- growth [8]: 95.3%

SMILES: Cc1cc(C(NC(=O)CCCCCNc2cccc3c2C(=O)N(C2CCC(=O)NC2=O)C3=O)c2ccc3c(c2)OC(F)(F)O3)c(O)c2ncccc12 (stereo not drawn)
- growth [1]: 67.6%
- growth [2]: 36.6%
- growth [3]: 27.8%
- growth [4]: 40.2%
- growth [5]: 29.5%
- growth [6]: 27.8%
- growth [7]: 79.2%
- growth [8]: 39.9%

SMILES: Cn1ccnc1C(=O)/C=C/c1ccc(NC(=O)c2ccc(F)cc2)cc1
- growth [1]: 22.5%
- growth [2]: 69.4%
- growth [3]: 43.1%
- growth [4]: 14.8%
- growth [5]: 18%
- growth [6]: 8.87% (active)
- growth [7]: 39.5%
- growth [8]: 24.8%

SMILES: CNC(=O)c1cc(N2CCc3cc(NC(=O)Nc4ccc(Cl)c(C(F)(F)F)c4)ccc32)ccn1
- growth [1]: 49.2%
- growth [2]: 72.3%
- growth [3]: 53.3%
- growth [4]: 88.2%
- growth [5]: 29.8%
- growth [6]: 39.4%
- growth [7]: 53.7%
- growth [8]: 17%

SMILES: O=C1CCCc2nc(Nc3ccc(S(=O)(=O)Nc4ccc([N+](=O)[O-])cc4)cc3)ncc21
- growth [1]: 105%
- growth [2]: 117%
- growth [3]: 104%
- growth [4]: 102%
- growth [5]: 95.2%
- growth [6]: 108%
- growth [7]: 110%
- growth [8]: 98.3%

SMILES: COc1cccc(O)c1/C=C(/C)c1ccc2c(OC)cccc2[o+]1
- growth [1]: 106%
- growth [2]: 95.7%
- growth [3]: 86.7%
- growth [4]: 96.7%
- growth [5]: 93.8%
- growth [6]: 101%
- growth [7]: 110%
- growth [8]: 101%

SMILES: Cc1c(F)cc(C(N)=O)cc1NCC(=O)Nc1ccc([N+](=O)[O-])cc1
- growth [1]: 102%
- growth [2]: 98%
- growth [3]: 99.8%
- growth [4]: 92.9%
- growth [5]: 87.1%
- growth [6]: 99.9%
- growth [7]: 105%
- growth [8]: 98.6%

SMILES: Cc1occc1-c1nc2s/c(=C/c3ccc(-c4cc(C(F)(F)F)ccc4Cl)o3)c(=O)n2n1
- growth [1]: 92.7%
- growth [2]: 108%
- growth [3]: 101%
- growth [4]: 101%
- growth [5]: 90%
- growth [6]: 102%
- growth [7]: 106%
- growth [8]: 99.9%

— PubChem BioAssay (NCI)
